# Results filed as inconclusive are left out. A call without a number means that no potency is given here. Activity calls are given as the source filed them. The call rests on the fitted dose curve; in most records, active means well fitted cell-killing curve with a large enough effect; inconclusive means small, poorly fitted or top-dose-only effect, or effect the other way; inactive means no such curve, though single readings can be large or run the other way.
# Test: Quantitative High-Throughput drug screen in 47 multiple myeloma cell lines against the NCATS MIPE library collection: FR4_PLB cell viability assay (AID 1918924; further: nearly all actives have a fitted effect of over 35% in size)
# Details: FR4_PLB myeloma cells viability, CellTiter-Glo ATP, 48 h; series mostly up to 45.8 µM
# Description: PI: Beverly A. Mock Ph.D.
# Laboratory of Cancer Biology and Genetics,
# Center for Cancer Research, National Cancer Institute,
# National Institute of Health, Bethesda, Maryland
# Drug resistance and disease progression are common in multiple myeloma (MM) patients, underscoring the need for new therapeutic combinations. […] We hypothesized that effective combinations would reduce MYC expression and enhance p16 activity. […] These preclinical data identify potentially useful drug combinations for evaluation in drug-resistant MM and reveal potential mechanisms of combined drug sensitivity.
# Described herein is the primary MIPE qHTS used to cherrypick compounds. Validated compounds were then further tested for potential synergistic activiy.
# [1] Peat TJ, Gaikwad SM, Dubois W, Gyabaah-Kessie N, Zhang S, Gorjifard S, Phyo Z, Andres M, Hughitt VK, Simpson RM, Miller MA, Girvin AT, Taylor A, Williams D, D'Antonio N, Zhang Y, Rajagopalan A, Flietner E, Wilson K, Zhang X, Shinn P, Klumpp-Thomas C, McKnight C, Itkin Z, Chen L, Kazandijian D, Zhang J, Michalowski AM, Simmons JK, Keats J, Thomas CJ, Mock BA. Drug combinations identified by high-throughput screening promote cell cycle transition and upregulate Smad pathways in myeloma. Cancer Lett. 2023 Aug 1;568:216284. doi: 10.1016/j.canlet.2023.216284. Epub 2023 Jun 24. PMID: 37356470; PMCID: PMC10408729.
# SEQUENCE No. (e.g., 1, 2, 3, etc.); […] (e.g., Cells, Incubation, Reagent, etc.); VALUE and DESCRIPTION.
# 1; Cells; 5 uL; white, solid bottom 1536-well Greiner assay plate.
# 2; Compounds; 23 nL; Kalypsis pin tool (Wako USA) equipped with a 1536-well pin head to transfer to the assay plates.
# 3; Incubation; 48 hours; 37C incubation.
# 4; Reagent;5uL; CellTiter Glo (Promega).
# 5; Detector; 425V; Luminescence; Viewlux PerkinElmer.
# NOTES (numbers refer to Sequence numbers above)
# 1. The cell-based screening methods employed in this study were like those previously published. Briefly, the corresponding myeloma cell lines were screened in 1,536-well plates with 500 cells, 5-uL per well for inhibition of cell viability (assessed by measuring ATP levels with CellTiterGlo).
# 2. NCATS MIPE 4.0 library of approved and investigational drugs were added using the Kalypsis pin tool. Wells treated with DMSO only for 100% viability and media only wells for 0% viability were used as controls.
# 3. The assay plates were covered and incubated for 48 hours in a 37C, 5% CO2 incubator with controlled humidity.
# 4. After 48 hours, CellTilter-GloTM luminescent substrate mix (Promega) reagent was added to the assay plate and plates we incubated for 5 min at room temperature.
# 5. Signal was measured as median relative luminescence units on a ViewLux (PerkinElmer) multiplate reader.
# [1] Heske CM, Davis MI, Baumgart JT, Wilson K, Gormally MV, Chen L, Zhang X, Ceribelli M, Duveau DY, Guha R, Ferrer M, Arnaldez FI, Ji J, Tran HL, Zhang Y, Mendoza A, Helman LJ, Thomas CJ. Matrix Screen Identifies Synergistic Combination of PARP Inhibitors and Nicotinamide Phosphoribosyltransferase (NAMPT) Inhibitors in Ewing Sarcoma. Clin Cancer Res. 2017 Dec 1;23(23):7301-7311. doi: 10.1158/1078-0432.CCR-17-1121. Epub 2017 Sep 12. PMID: 28899971; PMCID: PMC6636827.
# Potency means the concentration at half of the fitted maximal effect.
row,SMILES,Potency
1,CC(C)[C@]12O[C@@H]1[C@@H]1O[C@]13[C@]1(O[C@H]1C[C@@H]1C4=C(CC[C@@]13C)C(=O)OC4)[C@H]2O,inactive
2,CC(C)(C)[C@]1(O)C[C@@H]2OC(=O)C[C@@]23C(=O)O[C@@H]2OC(=O)[C@H](O)C213 (stereo not given in full),inactive
3,CC(C)(O)C=CC(=O)[C@](C)(O)[C@H]1[C@H](O)C[C@]2(C)[C@@H]3CC=C4[C@@H](C=C(O)C(=O)C4(C)C)[C@]3(C)C(=O)C[C@@]12C,0.0469 µM (active)
4,CC(=Cc1csc(C)n1)[C@@H]1C[C@H]2O[C@@H]2CCC[C@H](C)[C@@H](O)[C@@H](C)C(=O)C(C)(C)[C@@H](O)CC(=O)O1,inactive
5,COc1cccc2c1[C@]13CCN(CC4CC4)[C@H](C2)[C@]1(OC)CCC(=O)C3,inactive
6,CC(=O)OCC1=C(C(=O)O)N2C(=O)[C@@H](N)[C@@H]2SC1,inactive
7,CCCCCC[C@H]1C(=O)O[C@H](C)[C@H](NC(=O)c2cccc(NC=O)c2O)C(=O)O[C@@H](C)[C@@H]1OC(=O)CC(C)C,0.0662 µM (active)
8,CC(N[C@H]1C[C@H]1c1ccccc1)c1ccc2c(c1)OCCO2 (stereo not given in full),inactive
9,C[C@](O)(COc1ccc(C#N)cc1)C(=O)Nc1ccc(C#N)c(C(F)(F)F)c1,inactive
10,CCc1c(C(=O)C(N)=O)c2c(OCC(=O)O)cccc2n1Cc1ccccc1,inactive
11,C[C@H]([C@H](O)CCC(C)(C)O)[C@H]1CC[C@@]2(O)C3=CC(=O)[C@@H]4C[C@@H](O)[C@@H](O)C[C@]4(C)[C@@H]3CC[C@]12C,inactive
12,COc1ccc2c(c[n+](C)c3c4cc5c(cc4ccc23)OCO5)c1OC,4.18 µM (active)
13,CC=C(C)C(=O)N[C@@H](c1ccccc1)[C@@H](O)C(=O)O[C@H]1C[C@@]2(O)[C@@H](OC(=O)c3ccccc3)[C@@H]3[C@]4(OC(C)=O)CO[C@@H]4C[C@H](O)[C@@]3(C)C(=O)[C@H](OC(C)=O)C(=C1C)C2(C)C,inactive
14,NC1CC1c1ccccc1 (stereo not given),inactive
15,N#C[C@H](O[C@@H]1O[C@H](CO[C@@H]2O[C@H](CO)[C@H](O)[C@H](O)[C@H]2O)[C@H](O)[C@H](O)[C@H]1O)c1ccccc1,20.9 µM (active)
16,COC1=CC(C)=C[C@@H](C)[C@@H](O)[C@@H](C)CC(C)=CC=C[C@H](OC)[C@H]([C@@H](C)[C@@H](O)[C@H](C)[C@@]2(O)C[C@@H](O)[C@H](C)[C@@H](C(C)C)O2)OC1=O,0.0042 µM (active)
17,CCCN1CCO[C@@H]2c3cc(O)ccc3OC[C@@H]21,inactive
18,C=C[C@@H]1CN2CCC1C[C@H]2[C@H](O)c1ccnc2ccccc12 (stereo not given in full),18.7 µM (active)
19,O=c1[nH]c2ccc(Cl)cc2c(N[C@@H]2CN3CCC2CC3)c1-c1nc2ccccc2[nH]1,0.0743 µM (active)
20,CCN1CCN(C(=O)Cc2ccc(Nc3ncc(F)c(Nc4ccc(C(=O)Nc5ccccc5Cl)cc4)n3)cc2)CC1,3.72 µM (active)

row,SMILES,Potency
1,O=S(=O)(F)Cc1ccccc1,inactive
2,CC(=O)O[C@@]12CO[C@H]1C[C@H](O)[C@@]1(C)C(=O)[C@H](O)C3=C(C)[C@@H](O)C[C@@](O)([C@@H](OC(=O)c4ccccc4)[C@@H]21)C3(C)C,1.05 µM (active)
3,C[C@@]12OC(=O)[C@]1([C@@H](O)[C@@H]1C=CCCC1)NC(=O)[C@H]2CCCl,0.0053 µM (active)
4,CN1CCN(c2ccc([N+](=O)[O-])c3no[n+]([O-])c23)CC1,20.9 µM (active)
5,Clc1ccccc1C(c1ccccc1)(c1ccccc1)n1cccn1,inactive
6,Cc1ccccc1-n1c(Cn2ncc3c(N)ncnc32)nc2cccc(C)c2c1=O,4.69 µM (active)
7,O=C(Oc1ccc([N+](=O)[O-])cc1)N1CCN(Cc2cccc(Oc3ccccc3)c2)CC1,inactive
8,CCC(=O)OC1CCC2C3CCC4=CC(=O)CC[C@@]4(C)C3CC[C@]12C (stereo not given in full),inactive
9,Cc1c(N)nc([C@H](CC(N)=O)NC[C@@H](N)C(N)=O)nc1C(=O)N[C@H](C(=O)N[C@@H](C)[C@H](O)[C@@H](C)C(=O)N[C@@H](C(=O)NCCc1nc(-c2nc(C(=O)NCCC[S+](C)C)cs2)cs1)[C@@H](C)O)C(O[C@H]1O[C@H](CO)[C@H](O)[C@@H](O)[C@@H]1O[C@H]1O[C@H](CO)[C@@H](O)[C@H](OC(N)=O)[C@H]1O)c1cnc[nH]1 (stereo not given in full),inactive
10,CC(=Cc1csc(C)n1)[C@@H]1C[C@H]2O[C@]2(C)CCC[C@H](C)[C@@H](O)[C@@H](C)C(=O)C(C)(C)[C@@H](O)CC(=O)O1,inactive
11,CCCC[N+]1(C)[C@H]2CC(OC(=O)[C@H](CO)c3ccccc3)C[C@H]1[C@H]1O[C@H]12 (stereo not given in full),inactive
12,CC=C(C)C(=O)O[C@H]1C(C)=C2[C@@H]3OC(=O)[C@@](C)(O)[C@@]3(O)[C@@H](OC(=O)CCC)C[C@](C)(OC(C)=O)[C@@H]2[C@@H]1OC(=O)CCCCCCC,0.0264 µM (active)
13,CN1[C@H]2CC(O)C[C@H]1[C@H]1O[C@H]12 (stereo not given in full),26.4 µM (active)
14,O=c1[nH]c2ccccc2n1C1CCN(Cc2ccc(-c3[nH]c4cc5ncnc5cc4nc3-c3ccccc3)cc2)CC1,23.5 µM (active)
15,COCC1(CO)C(=O)C2CCN1CC2 (stereo not given),16.6 µM (active)
16,CCN1C[C@]2(OC(=O)c3ccccc3NC(C)=O)CC[C@H](OC)[C@@]34[C@H]5CC6[C@@H](OC)C[C@](O)(C(C[C@@H]23)[C@@H]14)[C@@]5(O)[C@@H]6OC,inactive
17,C[C@]12CC[C@@H]3[C@@H](CCC4=CC(=O)CC[C@@H]43)[C@@H]1CC[C@@H]2OC(=O)CCc1ccccc1,inactive
18,C[C@@H]1CC[C@@]2(OC1)O[C@H]1C[C@H]3[C@@H]4CC=C5C[C@@H](O[C@@H]6O[C@H](CO)[C@@H](O[C@@H]7O[C@@H](C)[C@H](O)[C@@H](O)[C@@H]7O)[C@H](O)[C@@H]6O[C@@H]6O[C@@H](C)[C@H](O)[C@@H](O)[C@@H]6O)CC[C@]5(C)[C@@H]4CC[C@]3(C)[C@@H]1[C@H]2C,2.35 µM (active)
19,CN(C)NC(=O)CCC(=O)O,inactive
20,c1ccc(CCCN2CCN(CCOC(c3ccccc3)c3ccccc3)CC2)cc1,23.5 µM (active)
